# TIM10 inh: growth inhibitors of TIM10 yeast strain. S. cerevisiae TIM10 strain growth, BacTiter-Glo luminescence, 24 h. inhibition, % at 10 µM. 330,000 compounds, 1.4% hits. AID 463195;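 active means inhibition of 40% or more at the single tested concentration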;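 further: wild-type TIM10 isogenic control strain grown at permissive 25 °C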
# tim10-1 inh: inhibits growth of tim10-1 mutant yeast. AID 463190. 330,000 compounds, 2.2% hits. inhibition, % at 20 µM. S. cerevisiae tim10-1 ts strain growth, BacTiter-Glo, 24 h;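 active means inhibition of at least 40%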;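 further: mutant grown at 25 °C; 0% = DMSO wells with yeast and 100% = wells holding no yeast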
# NLRP3 yeast inh: NALP3 inhibition in yeast | Yeast reconstituted NLRP3/ASC/caspase-1, beta-gal luminescence, 24 h | 330,000 compounds, 0.39% hits | inhibition, % at 10 µM;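 active means inhibition of 50% or more; inactive means inhibition below 50%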;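 further: plate controls were induced DMSO wells for no effect and uninduced yeast grown without galactose for full effect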
# tim23-1 inh: growth inhibitors of tim23-1 mutant yeast; S. cerevisiae tim23-1 growth, BacTiter-Glo luminescence, 24 h; inhibition, % at 20 µM; 330,000 compounds, 1.3% hits; AID 463212;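 active means growth inhibition of the mutant yeast at or above 50%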;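 further: temperature-sensitive mutant grown at 25 °C; plate controls were DMSO-treated mutant yeast for no effect and medium wells lacking yeast for full effect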
# Yeast superoxide: lowers age-related superoxide in aged yeast cells | S. cerevisiae aged cells, superoxide DHE fluorescence; active compounds read low | superoxide response (% of plate mean), % at 10 µM | 330,000 compounds, 0.18% hits | AID 2690;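 active means superoxide response under a set limit, about three screen SD below normal, cut at about 65% in these data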;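 further: yeast aged for seven days with compound at 30 °C before DHE staining; 100% = average MFI of all compound-treated wells on the plate with controls excluded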
# tim10-1 conf: confirmation of tim10-1 mutant yeast growth inhibitors | shares compounds with tim10-1 inh | S. cerevisiae tim10-1 ts strain growth, BacTiter-Glo, 24 h | inhibition, % at 20 µM | 7,400 compounds, 56% hits | AID 463213;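 active means inhibition of yeast growth at or above a set limit in either of two repeat tests at 20 µM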;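 further: tim10-1 mutant grown at permissive 25 °C to find synthetic lethal compounds; 0% = DMSO yeast wells and 100% = medium wells without yeast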
# tim10 confirm: TIM10 yeast growth inhibition, confirmed | shares compounds with TIM10 inh | 4,600 compounds, 63% hits | S. cerevisiae tim10 strain growth, BacTiter-Glo luminescence, 24 h | AID 463215 | inhibition, % at 10 µM;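 active means inhibition of yeast growth at or above a set limit in either of two replicates at 10 µM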;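 further: this counterscreen used the strain with wild-type TIM10; 0% = yeast with DMSO and 100% = medium wells lacking yeast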
# tim23-1 conf: confirmation of tim23-1 mutant yeast growth inhibitors | inhibition, % at 20 µM | S. cerevisiae tim23-1 growth, BacTiter-Glo luminescence, 24 h | AID 463218 | 4,400 compounds, 83% hits | shares compounds with tim23-1 inh;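 active means inhibition above about 39% in either of two replicate wells at 20 µM, limit read from the data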;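 further: temperature-sensitive tim23-1 mutant grown at 25 °C; 0% = DMSO wells with yeast and 100% = medium wells without yeast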
# Active calls of the source: *; · = no result given. In the library only some 3.8% were active in any assay of this set; here they are far more common.
SMILES,TIM10 inh,tim10-1 inh,NLRP3 yeast inh,tim23-1 inh,Yeast superoxide,tim10-1 conf,tim10 confirm,tim23-1 conf
Cc1snc(SCc2ccc(F)cc2)c1C#N,-21,1,38,9,92,·,·,·
Cc1ccccc1NC(=O)/C(C#N)=C/c1ccccc1C(F)(F)F,56*,58*,18,56*,104,56*,5,58*
NS(=O)(=O)c1ccc(CCNC(=O)c2cc3ccccc3s2)cc1,0,10,-12,4,113,·,·,·
CN(C)c1nc(N/N=C/c2ccccc2O)nc(Nc2ccc(F)cc2)n1,19,47*,12,59*,98,37*,·,67*
CC(CN1CCOCC1)OC(=O)C(c1ccccc1)c1ccccc1 (configuration not stated),-3,5,-2,-9,97,·,·,·
CCOC(=O)c1sc(=S)n(-c2cc(F)ccc2F)c1N,-5,-1,26,-11,88,·,·,·
COC(=O)C1=C(C)NC(C)=C(C(=O)OCC2CCCO2)C1c1cccc(Br)c1 (configuration not stated),-1,28,12,30,94,·,·,·
CC1=NOC(=O)/C1=C/c1ccc(-c2ccc(Cl)cc2)o1,65*,44*,15,65*,119,8,69*,-90
COCCNC(=O)C(c1ccncc1)N(C(=O)c1sc(C)nc1C)c1cccc(C)c1 (configuration not stated),12,17,11,7,97,·,·,·
Cn1ncc2c(O/N=C(\N)c3ccc(C(F)(F)F)cc3)ncnc21,74*,52*,15,79*,110,25,85*,52*
CC(=O)Nc1ccc(C(=O)OCc2ccc(Cl)c(Cl)c2)cc1,42*,50*,15,23,109,32*,-30,·
N/C(=N\OC(=O)CCCOc1ccccc1)c1ccncc1,-3,11,6,13,103,·,·,·
CCCCCCCCCCOC(=O)Cn1c(COc2ccc(Cl)cc2)[n+](C)c2ccccc21,55*,97*,18,92*,93,92*,54*,91*
CC(C)(C)c1ccc(C(=O)Nc2ccc(Cl)cc2)cc1,-11,-9,14,2,99,·,·,·
CCOc1ccc(-n2cc(-c3ccccc3)c3c(=S)nc[nH]c32)cc1,45*,70*,-14,64*,132,33*,47*,34
O=C(c1cccs1)N1CCN(c2cc(Cl)ccc2Cl)CC1,15,38,-1,50,111,·,·,37
NS(=O)(=O)c1cccc(Nc2nc3ccccc3nc2NS(=O)(=O)c2ccc(Cl)cc2)c1,7,6,24,6,98,·,·,·
Cc1nc(SCC(=O)NC2CCS(=O)(=O)C2)c2c3c(sc2n1)CCCC3 (configuration not stated),7,28,12,19,·,·,·,·
COc1cc(NC(=O)c2ccc([N+](=O)[O-])o2)ccc1NC(=O)c1cccs1,32,46*,25,59*,112,39*,·,-14
C/C(=N\NC(=O)c1ccccc1NC(=O)c1ccc(Cl)cc1)c1ccncc1,96*,96*,1,95*,85,97*,96*,100*
COc1cccc2nc3cc(C)c(C)cc3nc12,43*,64*,21,50*,63*,53*,33*,54*
O=C(/C=C/c1cccc(Cl)c1)NNC(=O)c1ccncc1,-4,-13,13,-12,71,·,·,·
CC(C)(C)C1C/C(=C/c2ccccn2)C(=O)/C(=C/c2ccccn2)C1 (configuration not stated),69*,66*,27,68*,97,70*,75*,27
COc1ccc(OCCCC(=O)ON=C(N)c2ccccc2Cl)cc1,39,24,20,31,111,·,·,·
O=C(OCn1ncc(Br)c(Br)c1=O)c1ccccc1Cl,77*,58*,-27,73*,79,50*,-9,23
Cc1ccc(-c2nc(N/N=C/c3ccncc3)c3ccccc3n2)cc1,60*,74*,8,76*,103,69*,60*,81*
CC(Oc1cccc([N+](=O)[O-])c1)C(=O)NCCC1=CCCCC1 (configuration not stated),0,7,16,22,98,·,·,·
